SENP8 block-1 = inhibitors of human SENP8 protease | purified SENP8, Z-RLRGG-aminoluciferin cleavage, luminescence | inhibition, % at 10 µM | 1.2% of 330,000 active; in the data active = inhibition above about 50%
SENP8 block-2 = blocks human SENP8 cleavage of Nedd8 substrate; inhibition, % at 20 µM; Q96LD8; recombinant SENP8, Nedd8 substrate fluorescence; AID 602440; 0.64% of 360,000 active; in the data active = inhibition mostly above about 40%, no sharp cut-off; inactive = mostly below about 27%
HSP90 inh = HSP90 refolding inhibition in rabbit reticulocyte lysate | luciferase refolding luminescence, 3 h | inhibition, % at 5.6 µM | 0.91% of 290,000 active;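 active = inhibition above the screen-wide mean plus 3 SD, computed separately per campaign, cut at about 16% in these data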;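 also: inhibitors lower the luminescence because luciferase stays unfolded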
SENP7 inh = inhibitors of human SENP7 protease. inhibition, % at 5 µM. 1.5% of 330,000 active. recombinant SENP7, Z-RLRGG-aminoluciferin luminescence, 40 min. Q9BQF6;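 active = inhibition above about 50% at the single test dose, limit read from the data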
SENP6 inh = SENP6 protease inhibition; Recombinant SENP6 catalytic domain, aminoluciferin luminescence; inhibition, % at 10 µM; 1.8% of 330,000 active;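 active = inhibition above about 50% at the single tested dose, limit read from the data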
HSP90 inh confirm = confirmation of HSP90 inhibitors | shares compounds with HSP90 inh | rabbit reticulocyte lysate, luciferase refolding luminescence, 3 h | inhibition, % at 5.9 µM | 64% of 2,300 active | AID 1846; in the data active = inhibition above about 18%
luciferase ctr = blocks native firefly luciferase in HSP90 counter-screen; shares compounds with HSP90 inh; purified native firefly luciferase, luminescence; inhibition, % at 5.9 µM; 48% of 2,300 active;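 active = inhibition above the mean inhibition of all tested sample wells plus 3 SD, cut at about 10% in these data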
Target sequence (P08659 whole entry, looked up): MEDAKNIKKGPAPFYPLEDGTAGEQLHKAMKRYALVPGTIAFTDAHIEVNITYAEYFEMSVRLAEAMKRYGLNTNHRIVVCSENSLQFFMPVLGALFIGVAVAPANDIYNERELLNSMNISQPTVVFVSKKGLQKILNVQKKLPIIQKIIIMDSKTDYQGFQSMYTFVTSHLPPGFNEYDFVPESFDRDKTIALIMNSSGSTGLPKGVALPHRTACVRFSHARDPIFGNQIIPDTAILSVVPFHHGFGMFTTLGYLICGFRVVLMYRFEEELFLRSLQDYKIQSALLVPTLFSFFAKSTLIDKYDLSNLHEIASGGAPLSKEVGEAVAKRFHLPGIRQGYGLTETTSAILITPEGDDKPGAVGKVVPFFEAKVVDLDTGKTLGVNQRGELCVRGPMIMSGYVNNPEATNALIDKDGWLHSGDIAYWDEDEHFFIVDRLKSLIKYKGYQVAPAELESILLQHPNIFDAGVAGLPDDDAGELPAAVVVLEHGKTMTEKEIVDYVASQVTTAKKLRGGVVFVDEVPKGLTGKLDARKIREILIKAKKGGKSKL
Of the large screens only hits and unclear results are named; the others gave an inactive call (follow-up assays come after a bar, where shown); ! = a repeat was not active. Most compounds without a hit are left out; they make up all but 2.8% or so of the library.

CCc1nnc(N/N=C/c2ccccc2Cl)n1N	HSP90 inh 72 | HSP90 inh confirm inactive | luciferase ctr inactive
CC(=O)c1ccc(S(=O)(=O)N2CCN(C(=O)CSc3ccc(F)cc3)CC2)cc1	HSP90 inh 24.2 | HSP90 inh confirm inactive | luciferase ctr inactive
CCN(CC(=O)Nc1cc(Cl)ccc1C)C(=O)CN1C(=O)NC(CC)(c2ccccc2)C1=O (stereo unspecified)	none (no result: HSP90 inh)
CCOc1ccccc1-n1c(SCC(=O)Nc2ccccc2C(=O)O)nc2ccccc2c1=O	HSP90 inh 50 | HSP90 inh confirm 56 | luciferase ctr 37
CCOC(=O)c1ccc(-c2ccc(C=O)o2)cc1	HSP90 inh 30 | HSP90 inh confirm 52 | luciferase ctr inactive
CCc1nnc(NC(=O)CSc2nc3c(cc2C#N)CCCC3)s1	HSP90 inh 25 | HSP90 inh confirm inactive | luciferase ctr inactive
CC(=O)/C(=C\N(C)C)Sc1ccc(C)cc1	HSP90 inh 33 | HSP90 inh confirm inactive | luciferase ctr inactive
CCCC(=O)Nc1ccc(Cl)c(NC(=S)NC(=O)C(C)C)c1	none
Cc1cc(N2CCC(C)CC2)n2ncc(-c3ccccc3)c2n1	HSP90 inh 44.7 | HSP90 inh confirm 58.7 | luciferase ctr 56.3
COc1ccc(NC2=Nc3ccccc3CC2)cc1	none
CCN1C(=O)[C@H]2[C@@H](c3ccc(C)cc3)N[C@]3(CCCN(CC4CCCCC4)C3=O)[C@H]2C1=O	none (no result: SENP8 block-1, HSP90 inh, SENP7 inh, SENP6 inh)
COC(=O)CSc1nnc(CNS(=O)(=O)c2ccc(Br)cc2)n1C	none
Cc1c(-c2nc(-c3ccc(C(C)(C)C)cc3)no2)n(C)oc1=O	HSP90 inh 70 | HSP90 inh confirm 91 | luciferase ctr inactive
Cc1ccc(C(=O)NCCc2cccs2)cc1	HSP90 inh 55 | HSP90 inh confirm 74 | luciferase ctr 62
N#Cc1c(N)nc2c(c1-c1ccc(F)cc1)CCC2	none
Cc1cc2ccccc2c(=O)n1CC(=O)NCC(=O)N(C)C1CCCCC1	HSP90 inh 28 | HSP90 inh confirm inactive | luciferase ctr inactive
COC(=O)c1ccc(NC(=O)c2ccc(C)cc2)o1	HSP90 inh 30 | HSP90 inh confirm 37 | luciferase ctr inactive
COc1ccc(-c2cc(C)nc(SCc3cccc(C(=O)O)c3)n2)cc1	none
Cc1nn(-c2ccc(C(=O)O)cc2)c(N)c1-c1ccccc1	HSP90 inh 21 | HSP90 inh confirm 48 | luciferase ctr inactive
CCOC(=O)Cn1c(C)nc2c(C(=O)OCC)sc(C)c2c1=O	none
COc1cccc(NC(=O)CN(C)C(=O)C(CCSC)NC(=O)c2ccco2)c1 (stereo unspecified)	none (no result: HSP90 inh)
CCOc1ccc(C(=O)Nc2ccc3[nH]ncc3c2)cc1	HSP90 inh 18 | HSP90 inh confirm 40 | luciferase ctr 11
COc1ccc(-c2csc(Nc3ccc(S(N)(=O)=O)cc3)n2)cc1OC	HSP90 inh 23 | HSP90 inh confirm inactive | luciferase ctr inactive
COc1cccc(N2CCN(C(=O)c3ccc4nc(N5CCC(C)CC5)sc4c3)CC2)c1	HSP90 inh 74.2 (no result: SENP8 block-2) | HSP90 inh confirm 75.7 | luciferase ctr 54.1
OC(COc1ccc(Cl)cc1)CN1CCN(c2ccccc2)CC1 (stereo unspecified)	HSP90 inh 40 | HSP90 inh confirm inactive | luciferase ctr inactive
O=C(Nc1cccc(-c2nc3ncccc3o2)c1)c1sc2cc(Cl)ccc2c1Cl	none
COc1ccc(C(=O)COC(=O)/C=C/c2ccccc2)c(OC)c1	none (no result: HSP90 inh)
O=C1/C(=C/c2ccc(O)c(O)c2)SC(=S)N1Nc1ccccc1	none (no result: SENP8 block-1, SENP7 inh, SENP6 inh)
COc1ccc(C2=NN(c3ccccc3)C(=O)/C2=C\c2ccc(O)c(OC)c2)cc1	SENP8 block-2 55, HSP90 inh 25 | HSP90 inh confirm inactive | luciferase ctr inactive
CCN(CC)S(=O)(=O)c1ccc(C)c(NC(=O)COC(=O)c2ccc(C)c(S(=O)(=O)N3CCOCC3)c2)c1	none
COc1ccc(-c2nc(-c3cccs3)no2)cc1	SENP8 block-1 96, HSP90 inh 33, SENP7 inh 99, SENP6 inh 99 | HSP90 inh confirm 87 | luciferase ctr 81
Cc1[nH]n(-c2ccccc2)c(=O)c1N=Nc1ccc(C(=O)O)cc1	HSP90 inh 36 | HSP90 inh confirm 34 | luciferase ctr inactive
CN1CCC(=NNC(=O)C(=O)NC2CCCCC2)CC1	none
CCN(Cc1ccncc1)C(=O)c1ccccc1NS(=O)(=O)c1ccc(Br)cc1	HSP90 inh 21 | HSP90 inh confirm inactive | luciferase ctr inactive
CC(C)C(OC(=O)c1cccc(S(=O)(=O)NCC(F)(F)F)c1)C(=O)NC(N)=O (stereo unspecified)	none
Cc1ccc(NCC(=O)c2ccc(C)cc2)cc1	HSP90 inh 22 | HSP90 inh confirm inactive | luciferase ctr inactive
O=c1c(Cc2ccc(F)cc2)c(O)ccn1Cc1ccc(F)cc1	none
Cc1nn(CC(=O)c2ccccc2Cl)c(C)c1[N+](=O)[O-]	HSP90 inh 22 | HSP90 inh confirm 33 | luciferase ctr 28
CCNC(=S)N/N=C/c1ccccc1[N+](=O)[O-]	HSP90 inh 20 | HSP90 inh confirm inactive | luciferase ctr inactive
COc1ccc(NC(=O)CN(C)C(=O)C2=COCCO2)cc1	none (no result: HSP90 inh)
CCN(CC)c1nc(N)c(C#N)c(CC#N)c1C#N	none (no result: HSP90 inh)
Nc1nc(-c2ccc(NC(=O)c3ccco3)cc2)cs1	HSP90 inh 28 | HSP90 inh confirm 51 | luciferase ctr 46
CCOc1cc(C2C3=C(CCCC3=O)OC3=C2C(=O)CCC3)cc([N+](=O)[O-])c1O	HSP90 inh 31 | HSP90 inh confirm inactive | luciferase ctr inactive
O=C(CCN1C(=O)c2ccc([N+](=O)[O-])cc2C1=O)Nc1nccs1	none
Cc1[nH]c(C)c(S(=O)(=O)NCc2ccccc2Cl)c1C(=O)N1CCCC1	none
CCOC(=O)N1CCN(C(=O)c2ccc3nc(N4CCCCC4)sc3c2)CC1	HSP90 inh 21.9 | HSP90 inh confirm 23.2 | luciferase ctr inactive
Cc1occc1C(=O)Nc1cc(=O)n(C)c(=O)n1C	none
CCOC(=O)N/N=C/c1cn(CCCOc2ccc(C)cc2)c2ccccc12	HSP90 inh 18 | HSP90 inh confirm inactive | luciferase ctr inactive
CC(C)CC(=O)Nc1nc2ccc(S(C)(=O)=O)cc2s1	HSP90 inh 29.9 | HSP90 inh confirm inactive | luciferase ctr inactive
Cc1ccc(C(=O)Oc2oc(-c3ccccc3)nc2C=Nc2ccc(N(C)C)cc2)cc1	none
Cc1c(CCC(=O)N[C@@H](C)C(=O)O)c(=O)oc2c(C)c3oc4c(c3cc12)CCCC4	none
OCCNC(=S)Nc1ccc(Cl)c(Cl)c1	none
N/C(=N\OC(=O)COc1ccc(Br)cc1)c1cccc([N+](=O)[O-])c1	none
CCOC(=O)c1sc2nc(CC(=O)OC)nc(NCc3ccc(Cl)cc3)c2c1C	none
Oc1ccccc1-c1nnco1	none (no result: SENP8 block-1, HSP90 inh, SENP7 inh, SENP6 inh)
CC(=O)c1ccccc1OC(=O)c1ccc(-c2ccccc2)cc1	none (no result: HSP90 inh)

Screening data deposited in PubChem BioAssay by several laboratories.
